# Screening results from PubChem BioAssay.
# This is a sample that favours compounds with a hit; in the whole collection about 21% have one here.
# CHX counter: affects cycloheximide protein synthesis inhibition readout, counter-screen; cell reporter, cycloheximide protein synthesis inhibition counterscreen; max response, %; 12% of 300,000 active; AID 2314; in the data active = max response mostly above about 13%, no sharp cut-off; inactive = mostly below about 14%; note: read at 38.3 µM for the half of the compounds with a filed dose; 0% is about no effect
# Shiga toxin inh: blocks Shiga toxin action in Vero cells; inhibition, % at 38.7 µM; 9.2% of 290,000 active; AID 2315; Vero cells, Shiga toxin protein synthesis inhibition reporter; in the data active = inhibition mostly above about 28%, no sharp cut-off; inactive = mostly below about 43%; note: 0% is about no effect
# HCMV antiviral: inhibitors of human cytomegalovirus | 4.5% of 410,000 active | AID 1259415 | HFF cells, HCMV-luciferase reporter, 72 h; active compounds read low | activity change, negative = inhibition, % at 57.5 µM; in the data active = activity change below about -60%; inconclusive = no clear call, values can overlap the other calls; inactive = above about -39%; note: % is set by controls: 0 for no effect and ±100 for the full control effect
#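 HFF cells seeded 16 h at 37C, treated with compounds, infected with luciferase-reporter HCMV at MOI 1 PFU/cell; luciferase read at 72 h post infection, normalized to buffer-only and Salinomycin controls.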
# Pf growth 96h: P. falciparum growth inhibition at 96 hours; 6.9% of 320,000 active; P. falciparum luciferase reporter growth, 96 h; Potency, µM (titrated, usually from 28.7 µM), for the others: at the highest dose activity change, negative = inhibition, actives largely listed as inhibitors; note: potency is the fitted concentration of half-maximal effect; % is set by controls: 0 for no effect and ±100 for the full control effect
#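 Cell-based qHTS: luciferase-tagged P. falciparum in erythrocytes (2% hematocrit, 0.05% parasitemia final) incubated with compounds for 96 hours, 37 C, 5% CO2; luciferase detection reagent then added and luminescence measured.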
# Pf growth 48h: P. falciparum growth inhibition at 48 hours (one generation). P. falciparum luciferase growth in erythrocytes, 48 h. Potency, µM (top dose mostly 28.7 µM), inactives show at the highest dose activity change, negative = inhibition, most hits filed as inhibitors. 5.9% of 310,000 active; note: potency is the fitted concentration of half-maximal effect; % is set by controls: 0 for no effect and ±100 for the full control effect
#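 Cell-based growth assay: transgenic P. falciparum expressing firefly luciferase, cultured in red cells within RPMI 1640 containing 0.5% w/v Albumax, 24 mM bicarbonate and gentamycin. A drop in luciferase activity indicates inhibition.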
# HCV inhibitor: HCV inhibition. Huh7.5.1 HCVcc-Cre infection, luciferase reporter, 44 h. Potency, µM (titrated, usually from 41.8 µM), for the others: top-dose activity change, negative = inhibition, actives largely listed as inhibitors. 3.4% of 340,000 active; note: potency is the fitted concentration of half-maximal effect; % is set by controls: 0 for no effect and ±100 for the full control effect
#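 Whole-lifecycle infectious HCVcc-Cre system; cells 1,000/well, compound then virus (~0.5 moi) added 4 h after plating, 44 h culture. Luciferase read 15 sec following 15 min substrate incubation, room temp.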
# * = called active by the depositor; i = inactive; ? = inconclusive; / = no result given; + = active, no number; [ ] = remark or other dose. Unless noted, calls come from the whole dose curve; as a rule, active = well fitted inhibition curve with a large enough effect; inconclusive = small, poorly fitted or top-dose-only effect, or another doubt; inactive = no such curve, though single readings can be large or run the other way.
SMILES,CHX counter,Shiga toxin inh,HCMV antiviral,Pf growth 96h,Pf growth 48h,HCV inhibitor
CC(C)CN(C(=O)CSc1nc(N)cc(N)n1)C1CCS(=O)(=O)C1 (centres undefined),/,/,-22.6,/,/,13.4%
Cc1ccc(S(=O)(=O)N2CC(=NO)C2)cc1,0.8,-17.1,-33.9,13.1µM*,8.8%,3.2%
O=C1SC(c2ccccc2)=C/C1=C\N1CCCCC1,23.1,45.5,99.8,?,5.3%,11.2µM*
COc1ccc(/C=C/C(=O)NC(C)CCc2ccccc2)cc1OC (centres undefined),-1.8,-8.5,-36.2,5.3%,?,?
CCNc1nc(SCC(=O)OC)nc(N2CCOCC2)n1,-2.6,-7.6,40.1,34.5%,-5.4%,?
O=C(CCn1c(=O)oc2ccccc21)Nc1nc2ccccc2s1,13.0*,44.0*,3.1,8.0%,14.3%,-29.8%
O=c1c2cc(F)ccc2sn1-c1ccc(F)cc1,/,/,/,8.4%,4.15µM*,?
CCOC(=O)N1CCC(NS(=O)(=O)c2ccc3c(c2)OCC(=O)N3)CC1,-4.2,1.6,19.0,?,31.5%,-8.7%
CCOC(=O)c1c(C)c(-c2ccccc2)n(CC(=O)NC2CCCCCC2)c1C,/,/,-4.1,/,/,/
COc1cccc(Nc2nc(CC(C)=O)ns2)c1,18.7*,59.9*,71.1,?,91.9%,-10.5%
COc1cc2c(cc1OC)C1O[C@](CCCCN3C(=O)c4ccccc4C3=O)(C2)Oc2c1c(=O)oc1ccc(F)cc21,-3.8,i,/,-13.9%[5.75 µM],?,/
CN(C)c1ccc(NC(=O)CCn2c(=S)oc3ccccc32)cc1,54.7*,94.9*,-28.2,2.3%,193.2%,-26.2%
CCOC(=O)C1=C(C)N(CCCCCC(=O)O)C(=O)NC1c1cccc([N+](=O)[O-])c1 (centres undefined),-4.3,-7.7,-16.1,3.5%,-2.6%,27.0%
CCCCOc1ccc(S(=O)(=O)NCc2csc(C)n2)cc1,-2.3,-4.6,-66.6*,10.4µM*,-7.6%,?
Cc1ccc(NC(=O)CCCOc2ccccc2)cc1S(=O)(=O)N1CCOCC1,/,/,-12.6,?,10.4µM*,?
CCCCOc1ccc(/C=C/C(=O)OCC(=O)N2CC(=O)Nc3ccccc32)cc1OCC,9.9,5.2,0.9,?,10.4µM*,7.94µM*
O=C(O)c1cccc(-c2ccc(/C=N/Nc3nn[nH]n3)o2)c1,9.5,9.8,25.3,35.2%,41.0%,18.6%
COc1ccc(CC(=O)N[C@@H](C)C(=O)N2CCC3(CC2)NCCc2[nH]cnc23)cc1,14.0,-2.3,-21.5,15.2%,13.0%,6.8%
COc1cc(/C=N/NC(=O)c2cc(-c3ccc4c(c3)OCO4)n[nH]2)ccc1O,16.4*,36.0,-8.6,?,40.3%,-14.4%
Cc1ccc(NC(=O)Cn2c(=O)ccn(Cc3ccccc3)c2=O)cc1S(=O)(=O)N1CCOCC1,/,/,0.0,/,/,11.2µM*
O=C(CN1C(=O)S/C(=C/c2ccncc2)C1=O)Nc1ccccc1,-0.4,-3.3,-30.5,?,-3.6%,4.1%
O=C(Cn1c(=O)n(-c2ccc(F)cc2)c(=O)c2sc3ccccc3c21)NC1CCCCC1,/,/,-1.5,/,/,/
CCn1c(SC2CCOC2=O)nnc1-c1ccc(Cl)cc1 (centres undefined),-9.2,-4.4,-28.8,42.0%,0.0%,1.5%
CN(C(=O)c1cccc(NC(=O)Cc2ccc(NC(=O)C3CCCN(C(=O)CCc4ccccc4)C3)cc2)c1)C1CCCCC1 (centres undefined),/,/,-75.3*,/,/,3.16µM*
O=C(Cn1nc(C(F)(F)F)c2c1CCCC2)Nc1ccc(Br)cc1,/,/,-20.1,/,/,/
CCOc1ccc(NC(=S)Nc2ccc(OCC)cc2)cc1,-2.1,23.8,-100.0*,?,-18.7%,4.9%
O=S(=O)(NCc1ccco1)N1CCCCCC1,0.4,4.0,-62.3*,-29.7%,13.5%,2.0%
O=C(O)C(Oc1ccc2c3c(c(=O)oc2c1)CCC3)c1ccccc1 (centres undefined),11.0,2.1,-101.0*,33.5%,15.0%,4.2%
COc1cc2oc3ccc(C#Cc4ccccn4)cc3c(=O)c2cc1OC,/,/,36.6,/,/,?
